# Reference: PubChem BioAssay AID743398 (Broad Institute, 2014)
# Screen size: about 300,000 compounds; about 3,600 (1.2%) were called active. Many of the other results were omitted from the sample, so actives are more common in it than they were. Unmarked numbers belong to inactive results. Rule as the data show it: active = activation above about 30% (passing the limit was not always enough); inconclusive = no clear call, values can overlap the other calls. Where a SMILES comes first, the peptide text is derived from it. [ ]: non-standard residue; d: D form. The star is where a group is joined. PhAc = O=C(Cc1ccccc1)*
# Experiment: activation of beta-catenin signaling reporter – cell-based, plate reader, single point, primary screen (AID 743398);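 also: 0% = neutral control wells and 100% = positive control wells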
# Conditions: Wnt/beta-catenin reporter cell assay, activator, at 9.35 µM, stronger effect = higher value
row,Compound,activation
1,COc1ccc(-c2ccccc2C2Cc3nnccc3CN2C(=O)Nc2ccccc2)cc1 (centres undefined),-2.13%
2,CCCCN1Cc2c(nc3cc(-c4ccccc4)[nH]n3c2=O)C1=O,0.267%
3,Clc1ccc(N/N=C/c2cccs2)nn1,3.73%
4,COc1cccc(-c2nc3cc(C)ccc3o2)c1,40.6% (active)
5,O=C(c1cc(-c2ccccc2O)on1)N1CCCC1,57.5% (active)
6,CN(C)c1ccc(CSc2ccccc2)cc1,2.13%
7,CC(C)Cc1cc(C(=O)Nc2cc(Br)ccc2O)no1,44.3% (active)
8,N#Cc1ccccc1NC(=O)c1ccc2c(c1)OCO2,3.38%
9,CN[C@H]1C[C@H]2c3[nH]c4c(-c5ccccc5)cccc4c3CCN2C(=O)[C@H]1[C@H](C)O,-5.37%
10,O=[N+]([O-])c1ccc(C(S(=O)(=O)Cc2ccccc2)S(=O)(=O)Cc2ccccc2)cc1,-5.67%
11,Cc1sc2ncnc(N3CCC(C(=O)Nc4nc5ccc(Cl)cc5s4)CC3)c2c1C,38.3% (active)
12,COc1ccc(/C=N/NS(=O)(=O)c2ccc(NC(C)=O)cc2)cc1,0.428%
13,Cc1nc2cc(NC(=O)CSc3nc4c(C)cccc4cc3C#N)ccc2s1,-2.44%
14,Cc1cc(/C=C2/SC(=O)N(CC(=O)OC(C)C)C2=O)c(C)n1C,32.5% (active)
15,CCOC(=O)C1=C(C)NC(SC)=NC1c1ccccc1 (centres undefined),-2.32%
16,COc1cccc(CNC(=O)[C@H]2CCCN2C(=O)[C@H]2CCCN2C(=O)c2cc(F)cc(F)c2)c1,-1.85%
17,COc1cccc(OCC(=O)NCCS(=O)(=O)N2CCN(c3ccccc3)CC2)c1,-0.863%
18,COc1ccccc1-c1cc(C(=O)N2CCCCC2)no1,0.293%
19,O=S(=O)(Nc1ccc2nc(N3CCOCC3)sc2c1)c1ccccc1,29.3%
20,C[C@H](NC(=O)[C@@H]1CCCN1C(=O)[C@@H]1CCCN1C(=O)c1ccccc1)c1ccccc1,-3.41%
21,Cc1nc2ccc(NC(=O)C3CCCCC3)cc2s1,15.2%
22,CC[C@H](C)[C@H]1CNC(=O)C(=O)N1CC1CCN(CCc2ccc(OC)c(OC)c2)CC1,-3.36%
23,COCCNC(=S)N(C)[C@H]1C[C@H]2c3[nH]c4ccccc4c3CCN2C[C@H]1[C@H](C)O,-0.111%

row,Compound,activation
1,OCCC#Cc1ccc(N2C(c3ccsc3)=Cc3ccc(F)cc3C2c2c[nH]c3ccccc23)cc1 (centres undefined),-4.42%
2,NC(=O)c1c(NC(=O)c2ccccc2)sc2c1CCCC2,1.12%
3,CC1CCCC(C)N1C(=O)COC(=O)c1ccccc1C(=O)c1ccccc1 (centres undefined),-3.33%
4,N#CCCN(C(=O)Nc1ccc(Cl)c(Cl)c1)C1CCCCC1,2.31%
5,CCN1CCCC1CNC(=O)c1ccc2c(c1)NC(=O)/C(=C\c1ccccc1F)S2 (centres undefined),-0.637%
6,O=C(/C(=C/c1cccc(Cl)c1)c1nc2ccccc2[nH]1)c1ccccc1,27.7%
7,NC(=O)CSc1nnc(NC(=O)c2ccc3ccccc3c2)s1,39.8% (active)
8,CNC(=O)c1ccc(CN(C)C(=O)c2cc(C3CC3)nc3c2cnn3C(C)C)cc1,7.06%
9,CCOC(=O)N1CCN(C(=O)c2ccccc2N(Cc2ccccc2)S(=O)(=O)c2ccc(OC)cc2)CC1,-3.31%
10,C=CCNC(=O)c1ccc(C)c(Br)c1,-0.707%
11,Nc1ncnc2c1ncn2[C@@H]1O[C@H](C(=O)N[C@@H](CCc2ccccc2)C(=O)N2CCCN(Cc3cccs3)CC2)[C@@H](O)[C@H]1O,2.88%
12,COc1ccc(Cl)cc1S(=O)(=O)N1CCC(O)(c2ccc(Cl)cc2)CC1,61.9% (active)
13,CCOc1ccc2nc(NC(=O)c3cc([N+](=O)[O-])ccc3N3CCOCC3)sc2c1,-0.111%
14,COc1ccc(/C=N/Nc2ccccc2C(=O)O)cc1,42.5% (active)
15,Cc1ccccc1-c1nc(NC(C)C)nc2cc(-c3ccccc3)sc12,-8.66%
16,CCCCCc1c(Cc2ccccc2)ncn1CCc1ccccc1OC,-9.51%
17,CCOc1ccc2cc(C#N)c(SCC(=O)OC)nc2c1,86% (active)
18,CC(C)C[C@@H](NC(=O)[C@H]1CCCN1C(=O)Cc1ccccc1)C(N)=O (PhAc-[dP]-[dL]-NH2),0.192%
19,COc1ccc(-c2[nH]ncc2CN(C)Cc2cccnc2)c(F)c1,8.31%
20,CCCCOc1ccc(-c2nnc(-c3ccco3)o2)cc1,46.7% (active)
21,COc1cccc(-c2nc3nc(C)cc(C)n3c2NC2CCCCC2)c1,5.8%
22,COc1cccc(CNc2nc(NCc3cccs3)nc3ccsc23)c1,-1.69%
23,Cc1ccc2nc(N3C(=O)C(O)=C(C(=O)c4ccco4)C3c3cccc(O)c3)sc2c1 (centres undefined),8.29%

row,Compound,activation
1,CCOC(=O)[C@]12CCCC=C1N(CCC1=CCCCC1)C(=O)[C@H](CC(=O)N1CCSCC1)C2,-2.19%
2,O=C(CCCN1C(=O)C(c2ccccc2)Oc2cccnc21)Nc1ccccc1Br (centres undefined),-1.84%
3,O=C(O)CCCCc1nc2ccccc2s1,-1.61%
4,CC12CCC(=O)C=C1CCC1C2C(O)CC2(C)C1CCC2(O)C(O)CO (centres undefined),3.61%
5,Cc1noc(C)c1C(=O)Nc1ccccn1,-1.19%
6,CC(C)CNc1cccc2c1S(=O)(=O)N[C@H](C)CO2,-4.07%
7,CSc1ccc(CN2CCC2(C)C(=O)NCc2ccccc2Br)cc1 (centres undefined),-0.564%
8,COc1ccc2oc(N)nc2c1,2.19%
9,Cc1ccc([C@H]2N[C@]3(CCCN(Cc4ccccc4)C3=O)[C@H]3C(=O)N(Cc4ccccc4)C(=O)[C@@H]23)cc1,-1.11%
10,Cc1ccc(NC(=O)Nc2ccccc2)c(Br)c1,50.8% (active)
11,Cc1ccc(C(=O)CSc2ccccc2C(=O)O)cc1,31.9% (active)
12,COc1ccc(CCC(=O)c2ccc(OC)cc2)cc1,5.92%
13,Cc1ccc(OCC(=O)Nn2cnc3ccccc32)cc1,-2.76%
14,CC(=O)Nc1ccc(C=CC(=O)c2ccc([N+](=O)[O-])cc2)cc1,-6.15%
15,O=C(NCc1ccccc1)[C@@H]1CCCN1C(=O)[C@H]1CCCN1C(=O)c1cccc(Cl)c1,3.03%
16,O=C(NC1CCCCC1)c1cc(C2CC2)on1,24.8%
17,COC(=O)[C@]12C[C@H](CC(=O)NCc3ccccc3)C(=O)N(CCC3=CCCCC3)C1=C[C@H](C(C)(C)C)O[C@@H]2C,-7.29%
18,COC(=O)[C@]12C[C@H](CC(=O)NCc3ccc(OC)c(OC)c3)C(=O)N(Cc3ccccc3)C1=C[C@H](C(C)C)O[C@@H]2C1CC1,-0.346%
19,COc1ccc(OC)c(C(O)c2ncc(-c3cccc(C(F)(F)F)c3)[nH]2)c1 (centres undefined),-1.7%
20,Oc1ccc(CN2CCN(c3ncccn3)CC2)cc1,-0.601%
21,CCN(CC)CCOc1ccc2c(c1)C(=NNC(=O)c1ccccn1)c1cc(OCCN(CC)CC)ccc1-2,54.2% (active)
22,CC(NC(=O)CSc1nc2c(cc1C#N)CN(C)CC2)c1ccccc1 (centres undefined),-0.152%
23,Cc1ccc(NC(=O)Nc2cccnc2)cc1,8.59%

row,Compound,activation
1,Cc1c(C(=O)Nc2ccccn2)oc2ccc(Br)cc12,34.7% (active)
2,CC(Sc1ccc(S(=O)(=O)N2CCN(C)CC2)cn1)C(=O)NC1CCCC(C)C1C (centres undefined),-1.63%
3,Cn1c(NC(=O)c2ccccc2)nc2ccccc21,19.2%
4,COc1cccc(OCc2cc(C(=O)N3CCN(C(=O)c4ccco4)CC3)no2)c1,31.4% (active)
5,Cc1cccc2cc3c(N)c(C(=O)N4CCCc5ccccc54)sc3nc12,-13.9%
6,O=C(NCC(=O)N(Cc1cccs1)C(C(=O)NC1CCCCC1)c1ccco1)c1cccs1 (centres undefined),67.7% (active)
7,COc1ccc(N2C(=O)c3ccccc3NC2c2ccc(OC)c(CN3CCOCC3)c2)cc1 (centres undefined),7.45%
8,COc1ccc(Sc2ccc(NC(=O)c3cccc(Cl)c3)cc2C#N)cc1,-0.516%
9,COC(=O)c1c(-c2ccc(OC)cc2)c2c(c3c4cc(OC)ccc4n(S(=O)(=O)c4ccc(F)cc4)c13)C(=O)N(C)C2,-8.37%
10,Cc1ccc(C(=O)NCC(=O)O)s1,0.419%
11,CC(=O)c1cnc(-c2ccccc2)s1,2.94%
12,Cc1ccc(C(=O)NNc2ncnc3ccccc23)cc1,42.9% (active)
13,Cc1[nH]n(C)c(=O)c1C(=O)c1c(-c2c(Cl)cccc2Cl)noc1C,4.17%
14,CCCCCCCCN1C(=O)[C@@H](CC(=O)NCCCC)C[C@@]2(C(=O)OC)C1=C[C@H](C(C)(C)C)O[C@@H]2C,-3%
15,Cc1cccc(N2O[C@H]3C=CC2CCCC3)n1,-7.04%
16,Cc1cccc(C(=O)OCC(=O)Nc2ccc(F)cc2)c1,-0.891%
17,O=C(CNC(=O)c1ccccc1)Oc1ccc([N+](=O)[O-])cc1,-0.597%
18,COc1ccc(Nc2ccc3ccccc3c2)cc1,50.4% (active)
19,O=C(c1cc(-c2ccc(O)cc2)on1)N1CCOCC1,19.9%
20,Cc1ccc(-c2ccc(CN3C(C(C)C)C(=O)N(Cc4cn(CCC5OCCO5)nn4)CCS3(=O)=O)cc2)cc1 (centres undefined),-0.655%
